# Assay outcomes: PubChem, several laboratories
# MEKK3 PB1 HTS = MEKK3-MEK5 PB1 interaction, increase or decrease. bead-based flow cytometry, Alexa488-MEK5 binding to MEKK3; actives lie on both sides; 0 = blocked by unlabeled MEK5, 100 = vehicle. actives 1.4% (n = 290,000). Q99759. AID 1529. binding response (% of control), % at 10 µM;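 active = binding response more than 3 SD above or below the average of its plate-row segment, actives on both sides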;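 also: Alexa488 bead fluorescence after subtracting the streptavidin-only scavenger bead signal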
# Target sequence (Q99759 whole entry, looked up): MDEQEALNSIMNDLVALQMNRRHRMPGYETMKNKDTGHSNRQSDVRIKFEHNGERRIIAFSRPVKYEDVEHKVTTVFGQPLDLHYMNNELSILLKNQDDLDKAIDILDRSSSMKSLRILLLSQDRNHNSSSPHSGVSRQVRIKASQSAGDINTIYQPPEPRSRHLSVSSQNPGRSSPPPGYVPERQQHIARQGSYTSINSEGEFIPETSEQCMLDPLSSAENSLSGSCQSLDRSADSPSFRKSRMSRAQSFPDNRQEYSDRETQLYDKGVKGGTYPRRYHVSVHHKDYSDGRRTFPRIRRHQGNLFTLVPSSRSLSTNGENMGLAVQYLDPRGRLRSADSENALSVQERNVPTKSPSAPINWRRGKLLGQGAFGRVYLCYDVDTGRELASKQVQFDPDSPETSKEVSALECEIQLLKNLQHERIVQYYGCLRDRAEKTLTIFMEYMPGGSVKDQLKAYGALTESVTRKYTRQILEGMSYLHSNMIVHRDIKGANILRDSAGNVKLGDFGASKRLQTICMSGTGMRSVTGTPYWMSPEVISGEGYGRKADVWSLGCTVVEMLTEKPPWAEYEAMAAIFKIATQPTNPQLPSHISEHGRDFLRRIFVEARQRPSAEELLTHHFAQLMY
# MEKK2 WT-MEK5 = raises or lowers MEK5 binding to wildtype human MEKK2 PB1 domain. binding response (% of control), % at 10 µM. actives 1.1% (n = 290,000). bead flow cytometry, Alexa488-MEK5 binding to MEKK2 WT; actives lie on both sides; in the data active = binding response below about 67% or above about 130%
# TMEM16A act = mouse TMEM16A channel activation, primary screen | Q8BHY3 | HEK293 TMEM16A/YFP-H148Q/I152L, iodide quench fluorescence; stronger effect = lower value | B-score at 10 µM | actives 0.3% (n = 340,000);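 active = fluorescence-ratio B-score plate-corrected deviation score at least 3 library SD below zero, with starting fluorescence score within 5 deviations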;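 also: channel opened by trigger with iodide after compound preincubation; score built on the fluorescence ratio of max minus min over baseline; more negative score means more quench and so TMEM16A activation or potentiation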
# TMEM16A inh = mouse TMEM16A channel inhibition, primary screen; HEK293 TMEM16A/YFP iodide influx fluorescence, ionomycin; normalized B-score (activity score, 25-100; higher = stronger inhibition) at 10 µM; Q8BHY3; actives 1.2% (n = 310,000);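 active = ratio plate-corrected score three or more library SD toward inhibition, starting fluorescence score within five deviations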;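 also: score derived from kinetic fluorescence span divided by baseline fluorescence per well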
# NTR1 agonist = activates human neurotensin receptor 1; AID 493036; NTR1-U2OS beta-arrestin-GFP spot imaging, agonist mode; actives 0.17% (n = 330,000); P30989; activation, % at 20 µM;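 active = activation at or above 40% of the spot to cytoplasm intensity ratio, with at least 20 cells analyzed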;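 also: 0% = DMSO without peptide and 100% = 100 nM NTR1 peptide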
# MEKK2mut PB1 HTS = signal of MEK5 binding to mutant human MEKK2 PB1 domain; percent response, % at 10 µM; bead flow cytometry, Alexa488-MEK5 binding to MEKK2 mutant; actives 0.35% (n = 290,000); in the data active = percent response above about 24%, passing the limit was not always enough
# MEKK2wt confirm = raises or lowers MEK5 binding to wildtype human MEKK2, retest | shares compounds with MEKK3 PB1 HTS | bead flow cytometry, Alexa488-MEK5 binding to MEKK2 WT; actives lie on both sides | binding response (% of control), % at 10 µM | actives 2.4% (n = 5,900); in the data active = binding response below about 16% or above about 210%; inactive = in between
# MEKK2mut-MEK5 = signal of MEK5 binding to mutant human MEKK2, retest | percent response, % at 10 µM | bead flow cytometry, Alexa488-MEK5 binding to MEKK2 mutant | shares compounds with MEKK3 PB1 HTS | actives 2% (n = 5,900); in the data active = percent response mostly above about 71%, no sharp cut-off; inactive = mostly below about 38%;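 also: higher means compound restores mutant binding toward wildtype level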
# MEKK3-MEK5 inh = confirmation of inhibitors of MEK5 binding to human MEKK3; shares compounds with MEKK3 PB1 HTS; bead flow cytometry, Alexa488-MEK5 binding to MEKK3; stronger effect = lower value; binding response (% of control), % at 10 µM; actives 1.8% (n = 5,900);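 active = binding response below 72% of control, or above a set upper limit, though filed actives all read lower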;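 also: 100% = DMSO only wells and 0% = binding blocked by excess unlabeled MEK5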
# * hit, by the source's call; i = inactive; · = not tested or not shown; [ ] = another dose, or the depositor's remark. Compounds with a hit are over-represented: about 3.4% of the library has one in this group of screens.
SMILES,MEKK3 PB1 HTS,MEKK2 WT-MEK5,TMEM16A act,TMEM16A inh,NTR1 agonist,MEKK2mut PB1 HTS,MEKK2wt confirm,MEKK2mut-MEK5,MEKK3-MEK5 inh
COc1ccc(CNS(=O)(=O)c2cc(-c3cc(C)no3)ccc2C)cc1OC,98,98,i,i,2,-4,·,·,·
c1ccc2c(-c3cn4ccccc4n3)c[nH]c2c1,100,63*[inhibitor],·,i,-1,2,115,19,108
Cc1ccccc1C(C(=O)NCc1ccco1)N(CC1CCCO1)C(=O)Cn1nnc2ccccc21 (centres undefined),101,99,i,i,3,-3,·,·,·
O=c1[nH]nc(CNc2ccc(OC(F)(F)F)cc2)c2ccccc12,39*[inhibitor],50,i,i,2,-17,100,-4,104
CCCOc1ccc(C(=O)Nc2c[nH]c(=O)[nH]c2=O)cc1,103,110,i,i,0,5,·,·,·
CCOc1ccc(C(=O)OCC(=O)NCCCc2ccccc2)cc1,108,105,i,i,-1,6,·,·,·
CCN(CC)CCCNC(=S)N1CCN(c2nc(-c3ccc(F)cc3)cs2)CC1,110,186*,i,i,1,27*,143,31,107
Cc1ccc(S(=O)(=O)Nc2ccccc2C(N)=O)cc1,102,104,i,i,0,7,·,·,·
COc1ccc(CNCC(O)COc2cccc3c2OC(C)(C)C3)cc1 (centres undefined),102,99,i,i,3,-2,·,·,·
Cc1nc(NC(=S)NC(=O)COc2ccc(Cl)cc2)ccc1Br,139*,104,i,i,0,-1,101,4,102
CC12CCC(=O)N1C(C(=O)NNC(=O)COc1ccccc1Cl)CS2 (centres undefined),·,·,i,·,0,·,·,·,·
COc1ccc(-c2csc(NC(=O)CN3C(=O)CCC3=O)n2)cc1,92,102,i,i,1,1,·,·,·
N#CCOc1coc(CN2CCN(c3cccc(Cl)c3)CC2)cc1=O,101,102,i,i,0,1,·,·,·
CCOc1ccc(S(=O)(=O)Nc2ccccc2C(=O)Nc2ccccc2N2CCOCC2)cc1,104,100,i,i,2,1,·,·,·
Cc1cccc2c(=O)c(C(=O)NCCCN3CCOCC3)c[nH]c12,71*[inhibitor],85,i,i,0,8,104,3,104
CCCCNC(=S)NNC(=O)c1ccoc1C,105,108,i,i,2,4,·,·,·
Cc1cc(C)c(NC(=O)CSc2nc3[nH]ncc3c(=O)[nH]2)c(C)c1,103,102,i,i,2,-1,·,·,·
CCOC(=O)C(C(=O)NCc1ccc(F)cc1)c1ncc(C(F)(F)F)cc1Cl (centres undefined),97,96,i,i,0,-2,·,·,·
O=C(N/N=C/c1cccs1)c1cccc(S(=O)(=O)Nc2ccc(Cl)cc2)c1,105,105,i,i,0,10,·,·,·
Cc1ccc(-c2nn(-c3ccccc3)cc2CNCc2ccccc2)cc1,111,193*,i,i,16,36,173,34,104
COC(=O)c1c(C)oc(C)c1S(=O)(=O)N(Cc1ccccc1)C(C)C,129*,134,i,i,1,28,-2.0*[inhibitor],-4,99
COCCCNC(=O)CN(c1cc(Cl)ccc1OC)S(=O)(=O)c1ccc(C)c([N+](=O)[O-])c1,97,98,i,i,0,-2,·,·,·
CCN(CC)S(=O)(=O)c1ccc(OCC(=O)NCc2ccccc2)cc1,27*[inhibitor],38*[inhibitor],i,i,1,-19,98,-4,102
N#CC1=C(N)NC(SCc2ccc(F)cc2)=C(C#N)C12CCCCC2,82*[inhibitor],86,i,100*,5,-10,112,10,103
O=C1c2cnc3nc(SCc4cccc(Cl)c4)nn3c2CC2c3ccccc3CCN12 (centres undefined),98,93,i,i,14,-2,·,·,·
SMILES,MEKK3 PB1 HTS,MEKK2 WT-MEK5,TMEM16A act,TMEM16A inh,NTR1 agonist,MEKK2mut PB1 HTS,MEKK2wt confirm,MEKK2mut-MEK5,MEKK3-MEK5 inh
CC(=O)Nc1nnc(-c2ccccn2)o1,134*,103,i,i,1,0,100,8,99
COc1ccccc1-c1ccc(NC2CCCCC2)nn1,81*[inhibitor],83,i,i,2,-8,103,3,103
C#CCOCCOCCOCCNc1nc(N2CCN(C(=O)[C@H](CCC(=O)O)n3cc(C(N)Cc4ccc(O)cc4)nn3)CC2)nc(N2CCN(C(=O)[C@H](Cc3cc4ccccc4[nH]3)n3cc(C(N)CC(C)C)nn3)CC2)n1 (some centres undefined),107,145*,·,i,-1,29,120,8,102
Cc1ccc(-c2nc(C(=O)NCCCN(C)C)cc3c2[nH]c2ccccc23)cc1,103,146*,i,i,3,21,156,42,109
CC(C)(O)C#Cc1ccc(C(=O)N2CCN(c3ccc(Cl)cc3)CC2)cc1,49*[inhibitor],55,i,i,2,-15,103,-1,103
Cc1ccccc1-c1nn(-c2ccc(F)cc2F)cc1CNCCCN(C)C,105,140*,i,i,1,23,146,29,109
COc1ccc2nc3ccccc3[n+]([O-])c2c1,·,·,-10*,·,·,·,·,·,·
O=C(NNC(=S)Nc1cccc(C(F)(F)F)c1)c1ccc(Cl)cc1Cl,162*,116,i,i,7,3,101,-2,102
Cc1ccc2cc(C#N)c(SCC(=O)NCc3ccco3)nc2c1,2.0*[inhibitor],2.0*[inhibitor],i,i,0,-17,98,-6,100
Oc1c(Br)cc(Cl)cc1C=Nc1ccc(N2CCOCC2)cc1,89,54*[inhibitor],i,i,-1,-18,83,-8,101
Cn1cc(C(C[N+](=O)[O-])c2ccccc2)c2ccccc21 (centres undefined),104,101,i,i,4,-3,·,·,·
